HT1080NT lethal – kills 2HG-producing HT-1080-NT fibrosarcoma cells | HT-1080-NT fibrosarcoma viability, CellTiter-Glo ATP luminescence, 48 h | Potency, µM (titrated, usually from 46.1 µM), inactives show at the top dose activity, negative = less viability, actives largely listed as cytotoxic | 360,000 compounds, 1.6% hits;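 note: NT is the 2HG producing partner of a matched IDH1 knockdown line; potency is the fitted concentration of half-maximal effect; 0% = DMSO-treated cells and -100% = media-only wells without cells; nearly all actives have a fitted effect of over 55% in size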
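Fibrosarcoma NT cells, 750 per well in 5% FBS RPMI, were exposed to compound for 48 hours. Viability: CellTiter-Glo luminescence.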
TDP1 cell noCPT – qHTS for Inhibitors of human tyrosyl-DNA phosphodiesterase 1 (TDP1): qHTS in cells in absence of CPT; Potency, µM (top dose mostly 46.2 µM), inactives show at the top dose activity change, negative = growth inhibition, usual class: inhibitors; 420,000 compounds, 15% hits; DT40 Tdp1-/- hTDP1 cells, no CPT, ATP luminescence, 48 h; note: potency is the fitted concentration of half-maximal effect; nearly all actives have a fitted effect of over 55% in size
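Cells were dispensed at 400 per well, compounds added by pin tool, plates incubated ≥48 hr at 37 °C, then CellTiter-Glo added for 30 min at room temperature before luminescence reading. Line: DT40 Tdp1-/- complemented with hTDP1; camptothecin omitted.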
HT1080 IDH1KD tx – toxicity to HT-1080 IDH1 knockdown cells (counter line); Potency, µM (doses to about 46.1 µM), inactives show top-dose activity, negative = toxicity, most hits filed as cytotoxic; 360,000 compounds, 2% hits; HT-1080 IDH1 knockdown viability, ATP luminescence, 48 h;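 note: potency is the fitted concentration of half-maximal effect; 0% = DMSO wells and -100% = cell-free medium wells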
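In this qHTS, HT-1080 cells depleted of IDH1 are exposed for 48 h at 37 °C to compound titrations. Toxicity is scored from CellTiter-Glo luminescence, with DMSO as full viability and medium alone as none.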
IL-1B inflam inh – inflammasome signaling inhibition, IL-1 beta readout; THP-1 LPS/ATP IL-1B secretion, AlphaLISA, 16 h; stronger effect = lower value; activity change, % at 57.5 µM; AID 743279; 360,000 compounds, 4.7% hits; in the data active = activity change below about -50%; inconclusive = mostly about -30% to -49%
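THP-1 cells pretreated 1 hr with compounds (up to 57.5 uM final), then stimulated with LPS (250 ng/mL final) plus ATP (1.25 mM final); secreted IL-1B measured by AlphaLISA after 16 hr, decreased signal indicating inhibition.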
DT40 TDP1 CPT – growth inhibition of DT40 Tdp1-/-;hTDP1 cells with camptothecin (screen for TDP1 inhibitors). chicken DT40 Tdp1-/-;hTDP1 cells + 20 nM CPT, ATP luminescence, 48 h. Potency, µM (top dose mostly 46.2 µM), for the others: at the highest dose activity change, negative = growth inhibition, usual class: inhibitors. 420,000 compounds, 12% hits; note: potency is the fitted concentration of half-maximal effect; nearly all actives have a fitted effect of over 55% in size
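Chicken DT40 Tdp1-/- cells complemented with human TDP1, 400 cells/well, exposed to compounds plus 20 nM camptothecin for at least 48 h at 37 C; viability read as ATP content by CellTiter-Glo luminescence.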
The depositor's hits bear a star; ? = inconclusive; · = no result given; [ ] = dose if it differs, or a comment. This is a sample that favours compounds with a hit; in the whole collection about 19% have one here. Unless noted, calls come from the whole dose curve; as a rule, active = well fitted curve in the direction sought with a large enough effect; inconclusive = small, poorly fitted or top-dose-only effect, or another doubt; inactive = no such curve, though single readings can be large; an effect the other way counts as inactive or inconclusive. Unless noted, % is set by controls: 0 for no effect and ±100 for the full control effect.

SMILES	HT1080NT lethal	TDP1 cell noCPT	HT1080 IDH1KD tx	IL-1B inflam inh	DT40 TDP1 CPT
O=C(CSc1nc2ccccc2n1CCc1ccccc1)N1CCOCC1	0%	?	12%	-10	?
CC(C)NC(=O)c1onc(CSc2cccc(F)c2)c1C(=O)O	-2%	12%	-8%	36	0%
Cc1ccc(C(=O)N[C@@H](C)CN2C3=NC[C@H](C(C)C)N3C[C@H]2Cc2ccc(O)cc2)cc1Br	-26%	5.8µM*	-30%	?	4.6µM*
Cc1ccc([C@H]2C[C@H](n3cc(COC(=O)c4ccccc4)nn3)[C@@H](O)CN2Cc2cccs2)cc1	-16%	?	-8%	-12	-28%
CCOC(=O)Cc1csc(NC(=O)c2sc3nc4c(C)cc(C)cc4cc3c2N)n1	?	18µM*	?	12	?
CC(=O)NC(c1ccccc1)c1nc(-c2cccc(C(F)(F)F)c2)cs1 (stereo not drawn)	15%	?	8%	0	?
COc1ccc(S(=O)(=O)N2CCCCC2)cc1N(C)S(=O)(=O)c1ccccc1	0%	?	-5%	23	?
Cc1ccc(CSc2nc3cccnc3n2Cc2ccc(C(=O)NCCc3cccs3)cc2)cc1	·	18µM*	·	·	18µM*
COCCNC(=O)CSc1nc(-c2ccccc2)[nH]c1-c1ccc(OC)cc1	·	?	·	·	-22%
CC(NC(=O)c1ccco1)c1nc(-c2ccccc2Cl)no1 (stereo not drawn)	0%	-10%	-6%	20	-18%
O=C(CC1C(=O)NCCN1CC1CCCCC1)NCc1cc(F)ccc1F (stereo not drawn)	-5%	?	-8%	-11	23µM*
CC(C)(C)OC[C@H](NC(=O)c1[nH]cnc1C(=O)Nc1ccccc1F)C(=O)OC(C)(C)C	?	21µM*	?	-20	21µM*
COc1cc2c(cc1OC)C(c1cc(-c3cc(Cl)ccc3Cl)oc1C)=NCC2	·	1µM*	·	·	1.3µM*
OCC[C@H]1C[C@@H](O)[C@H](O)[C@]2(OCc3ccccc32)O1	-1%	0%	10%	22	8%
Cc1cc(NCc2ccccn2)n2nc(C)c(-c3ccccc3)c2n1	?	0.046µM*	-14%	-15	0.052µM*
OC[C@H]1O[C@@H](n2cnc3c(Nc4ccccc4)ncnc32)[C@H](O)[C@@H]1O	0%	0%	-9%	-20	6%
COC(=O)c1sc2nc(N3CCCCC3)c3c(c2c1N)CCCC3	-1%	-28%	-4%	-9	-15%
COCC(C)n1c(C)cc(C(=O)COC(=O)c2n[nH]c3ccccc23)c1C (stereo not drawn)	-1%	26µM*	-1%	?	?
CN(CCOc1ccccc1)c1ccc(S(=O)(=O)N2CCCCC2)cn1	-3%	21µM*	2%	-29	?
Cc1cc(C)n(C(C[N+](=O)[O-])c2ccc(Cl)cc2)n1 (stereo not drawn)	-3%	2.3µM*	2%	?	2.3µM*
N#Cc1cccnc1N1CCN(C(=O)c2cccc3c2C(=O)c2ccc(Cl)cc2S3(=O)=O)CC1	?	16µM*	-24%	-99*	?
CSCCC(NS(=O)(=O)c1ccc(Cl)cc1)C(=O)OCc1c(Cl)cccc1Cl (stereo not drawn)	-5%	21µM*	-9%	36	?
COc1c(Br)cc(C(N)=O)cc1OCc1ccccc1	-1%	-22%	0%	19	-23%
COc1ccc(-c2noc(CNC(=O)CCCN3C(=O)[C@H]4CC=CC[C@H]4C3=O)n2)cc1	-8%	-3%	-6%	-13	-24%
O=[N+]([O-])c1ccc(N=Cc2ccc(Br)c([N+](=O)[O-])c2)cc1	?	5.2µM*	-14%	-99*	5.2µM*
SMILES	HT1080NT lethal	TDP1 cell noCPT	HT1080 IDH1KD tx	IL-1B inflam inh	DT40 TDP1 CPT
O=C(C1CCN(S(=O)(=O)c2c(Cl)cccc2Cl)CC1)N1CCCCCCC1	1%	?	-6%	-20	-21%
O=C(O)CC(C(=O)Nc1ccc(Cl)cc1)N1CCCCCC1 (stereo not drawn)	-1%	10%	3%	-8	4%
Cc1cc2ncn(-c3ncnc4sc(C)c(C)c34)c2cc1C	-3%	?	-4%	1	-27%
CCNC(=O)N(C)C[C@H]1N[C@@](CC)(C(=O)OC)[C@H]2C(=O)N(C)C(=O)[C@@H]12	4%	2%	6%	10	-21%
COc1ccc(CN2C(=O)C(NC(=O)c3ccccc3OC)(C(F)(F)F)N=C2c2ccccc2)cc1 (stereo not drawn)	·	15µM*	·	·	18µM*
CN1CCN(C(=O)C2=C[C@@H](c3ccc(C(F)(F)F)cc3)C[C@@H](OCc3ccc(CO)cc3)O2)CC1	-4%	?	-19%	-29	?
Nc1c(C(=O)CSc2n[nH]c(-c3ccccc3)n2)c(=O)[nH]c(=O)n1C1CC1	1%	-11%	0%	25	-11%
COC(=O)c1ccc(COc2ccccc2/C=C/C(=O)c2ccc(OCC(=O)O)cc2)cc1	?	?	?	-94*	?
CN(C)c1nc(=NCc2ccco2)ss1	-3%	0.037µM*	-6%	-89*	0.15µM*
CCN(C(=O)Cn1cnc2c1c(=O)n(C)c(=O)n2C)C1CCCCC1	-5%	18%	0%	-10	-3%
COc1ccc(CCNC(=O)Cc2c(C)c3c(cc(C)c4c(C)coc43)oc2=O)cc1OC	·	21µM*	·	·	18µM*
Cn1c(=O)c2c(nc(CCC3CCCC3)n2C)n(C)c1=O	0%	?	0%	0	?
CC(NC(=O)c1ccco1)c1nc(-c2ccc(C(C)(C)C)cc2)no1 (stereo not drawn)	?	21µM*	-24%	0	21µM*
CSc1oc(-c2ccccc2)nc1S(=O)(=O)c1ccc(F)cc1	-5%	-19%	-8%	18	-22%
CCN(CC)S(=O)(=O)c1cc(NC(=O)CCNC(=O)c2ccco2)ccc1C	1%	?	5%	23	?
CNC(=S)N(CCN(C)C)Cc1cc2cc3c(cc2[nH]c1=O)OCO3	-1%	-10%	1%	14	5%
COc1ccc(Br)cc1CN1CCCC(C(=O)N2CCCCCC2)C1 (stereo not drawn)	-24%	23µM*	-24%	-57*	?
